# According to PubChem BioAssay (Tox21):
# Records with an inconclusive call do not appear. Entries that show only a call come without a potency. Unmarked numbers belong to inactive results. Activity calls are given as the source filed them. Calls come from the whole dose curve; as a rule, active = well fitted cell-killing curve with a large enough effect in the repeat runs; inconclusive = weak or mixed curves, or effect the other way; inactive = flat fitted curve, though single readings scatter.
# Test: qHTS assay to identify small molecule agonists of the estrogen receptor beta (ER-beta) signaling pathway - cell viability counter screen (AID 1259380); note: nearly all actives have a fitted effect of over 30% in size
# Details: ER-beta-bla HEK293T viability, CellTiter-Glo luminescence, 16 h; series mostly up to 92.4 µM
# Text: National Center for Advancing Translational Sciences [NCATS]
# NIH Chemical Genomics Center [NCGC]
# U.S. Environmental Protection Agency [EPA]
# National Institutes of Environmental Health Sciences [NIEHS]
# National Toxicology Program [NTP]
# U.S. Food and Drug Administration [FDA]
# Estrogen receptor (ER), a nuclear hormone receptor, plays an important role in development, metabolic homeostasis and reproduction. Two subtypes of ER, ER-alpha and ER-beta, have similar expression patterns with some uniqueness in both types. Endocrine disrupting chemicals (EDCs) and their interactions with steroid hormone receptors like ER causes disruption of normal endocrine function. To identify the compounds that activate ER signaling, an ER beta-UAS-bla GripTite cell line (Life Technologies, Madison, WI, USA) containing a beta-lactamase reporter gene under the control of an UAS response element was used to screen Tox21 10K compound library. The cytotoxicity of the Tox21 compound library against the ER-beta-bla cell line was tested in parallel by measuring the cell viability using CellTiter-Glo assay in the same wells.
# Tox21 Assay Protocol Summary:
# ER-beta-UAS-bla HEK293T cells were dispensed at 2,000 cells/5 uL of assay medium containing 2% charcoal stripped FBS per well into black wall/clear-bottom 1536-well plates using a Multidrop Combi (ThermoFisher Scientific, Waltham, MA) dispenser. After the assay plates were incubated at a 37C and 5% CO2 for 6 hr, 23 nL of compounds dissolved in DMSO, positive controls or DMSO only was transferred to the assay plate by a Pintool station (Kalypsys, San Diego, CA). The plates were incubated at 37C and 5% CO2 for 16 hr. Then 1 uL of LiveBLAzerTM B/G FRET substrate was added using a BioRAPTR FRD (Flying Reagent Dispenser, Aurora Discovery, San Diego, CA) and then the plates were incubated at room temperature for 2 hours, and fluorescence intensity was measured by an Envision plate reader (PerkinElmer, Shelton, CT). For cell viability readout that measures cytotoxicity, 4 uL/well of CellTiter-Glo reagent was added into the assay plates using a FRD. After 30 min incubation at room temperature, the luminescence intensity in the plates was measured using a ViewLux (PerkinElmer) plate reader.
# Potency is the fitted concentration of half-maximal effect.
SMILES,Potency,"activity change, negative = cytotoxicity"
CC1(C)[C@H](C(=O)OCc2cccc(Oc3ccccc3)c2)[C@@H]1C=C(Cl)Cl,inactive,
C/C=C/C(=O)OCC(C)C,inactive,
COc1c(Br)cc(Br)c(C)c1Br,inactive,
c1ccc2cc3c4ccccc4c4ccccc4c3cc2c1,inactive,
CC(O)(c1ccc(Cl)cc1)c1ccc(Cl)cc1,inactive,
CC(C=O)c1ccccc1 (stereo not given),inactive,
O=[N+]([O-])c1ccc(O)c2ncccc12,0.944 µM (active),
Cc1ccc(S(=O)(=O)C(I)I)cc1,21.7 µM (active),
C=C1C(CCl)(CCl)C2(Cl)C(Cl)C(Cl)C1(Cl)C2(Cl)Cl (stereo not given),48 µM (active),
Cc1ccc2sc3cccc(C)c3c2c1,inactive,
CCCCCCCCOC(=O)c1cc(O)c(O)c(O)c1,68.6 µM (active),
CO[Si](OC)(c1ccccc1)c1ccccc1,inactive,
Clc1nc(C(Cl)(Cl)Cl)c(Cl)c(Cl)c1Cl,8.63 µM (active),
O=C1OC(=O)c2cc(-c3ccc4c(c3)C(=O)OC4=O)ccc21,inactive,
C=CC(=O)O[C@H]1C[C@@H]2CC[C@@]1(C)C2(C)C,inactive,
c1ccc2c(c1)-c1ccc3ccc4cccc5cc-2c1c3c45,inactive,
Oc1ccc2c(c1)CCC2,inactive,
CCC(=O)OC/C=C(\C)CCC=C(C)C,inactive,
CC(CC(C)(C)C)CC(C)(C)CC(C)(C)C (stereo not given),inactive,
CCCCCN=C(N)N/N=C/c1c[nH]c2ccc(OC)cc12,16.8 µM (active),

SMILES,Potency,"activity change, negative = cytotoxicity"
CN1CCN(c2ccccc2/C=C2\SCCN(c3ccc(Cl)c(Cl)c3)C2=O)CC1,30.6 µM (active),
Oc1ccc(C2(c3ccc(O)c(C4CCCCC4)c3)CCCCC2)cc1C1CCCCC1,19.3 µM (active),
CCCCCCCCCCCCCCCCCCNC(=O)OC1CCN(C(=O)OC[C@H](COC(=O)N(Cc2cccc[n+]2CC)C(=O)c2ccccc2OC)OC)CC1,26.6 µM (active),
Clc1cccc(Cl)n1,inactive,
CN1CCN(CCCN2c3ccccc3Sc3ccc(C(F)(F)F)cc32)CC1,15 µM (active),
CCOC=C(C(=O)OCC)C(=O)OCC,inactive,
CC(C)(C)c1cc(CCC(=O)OCCSCCOC(=O)CCc2cc(C(C)(C)C)c(O)c(C(C)(C)C)c2)cc(C(C)(C)C)c1O,inactive,
CCCCC/C=C\C=C\C(=O)OCC,50.6 µM (active),
O=C(CCCCCCCCc1cccnc1)N1CCC(C=C(c2ccccc2)c2ccccc2)CC1,21.7 µM (active),
CCOC(=O)[C@H](C)O,inactive,
CCc1cccc(CC)c1,inactive,
COc1cc(C(C)C)ccc1C,,2.27% [at 19 µM]
Cc1ccc(Cl)c(N)c1Cl,inactive,
CCOC(=O)[C@H](O)[C@@H](O)C(=O)OCC,inactive,
Cc1cc(Br)ccc1NC(=O)CCl,30.6 µM (active),
CCN(CC)c1ccc(N=Nc2ccccc2)cc1,17.2 µM (active),
Cc1ccc2nc(-c3ccc(N)cc3)sc2c1S(=O)(=O)O,inactive,
CC1(C)[C@H]2CC[C@]1(C)C(=O)C2,inactive,
CC/C(=C(/c1ccc(O)cc1)c1ccc(OCCN(C)C)cc1)c1ccccc1,32 µM (active),
O=C1C=CC(=O)N1c1cccc(N2C(=O)C=CC2=O)c1,61.1 µM (active),
